Assay results from PubChem BioAssay (NCATS).
Inconclusive results are not listed. Where a call stands in place of a potency, no number is given. Calls of active or inactive are those of the source. Unless noted, calls follow the shape of the dose curve; as a rule, active = well fitted curve in the direction sought with a large enough effect; inconclusive = small, poorly fitted or top-dose-only effect, or another doubt; inactive = no such curve, though single readings can be large; an effect the other way counts as inactive or inconclusive.

Columns and labels:
[1] = target: T1, Hexokinase-4 (Homo sapiens) + Glucokinase regulatory protein (Homo sapiens) (UniProt P35557+Q14397); assay: qHTS assay for inhibitors of recombinant human GCK-GKRP interaction: Diaphorase-coupled assay (AID 743205); also: potency is read from the fitted curve at half-maximal effect
T1 sequence (P35557 whole entry, looked up): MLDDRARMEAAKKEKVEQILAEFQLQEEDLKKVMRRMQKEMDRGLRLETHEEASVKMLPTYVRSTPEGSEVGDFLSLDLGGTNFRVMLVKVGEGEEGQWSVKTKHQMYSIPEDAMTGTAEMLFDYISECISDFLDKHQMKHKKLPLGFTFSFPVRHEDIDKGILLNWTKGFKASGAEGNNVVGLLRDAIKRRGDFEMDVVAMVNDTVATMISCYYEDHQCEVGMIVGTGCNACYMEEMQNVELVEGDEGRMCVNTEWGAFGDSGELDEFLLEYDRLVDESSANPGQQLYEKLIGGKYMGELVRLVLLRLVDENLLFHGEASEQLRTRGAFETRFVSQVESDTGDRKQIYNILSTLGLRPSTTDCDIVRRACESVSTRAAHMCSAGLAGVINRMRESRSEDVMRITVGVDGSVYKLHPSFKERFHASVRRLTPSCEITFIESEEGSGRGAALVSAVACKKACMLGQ
T1 sequence (Q14397 whole entry, looked up): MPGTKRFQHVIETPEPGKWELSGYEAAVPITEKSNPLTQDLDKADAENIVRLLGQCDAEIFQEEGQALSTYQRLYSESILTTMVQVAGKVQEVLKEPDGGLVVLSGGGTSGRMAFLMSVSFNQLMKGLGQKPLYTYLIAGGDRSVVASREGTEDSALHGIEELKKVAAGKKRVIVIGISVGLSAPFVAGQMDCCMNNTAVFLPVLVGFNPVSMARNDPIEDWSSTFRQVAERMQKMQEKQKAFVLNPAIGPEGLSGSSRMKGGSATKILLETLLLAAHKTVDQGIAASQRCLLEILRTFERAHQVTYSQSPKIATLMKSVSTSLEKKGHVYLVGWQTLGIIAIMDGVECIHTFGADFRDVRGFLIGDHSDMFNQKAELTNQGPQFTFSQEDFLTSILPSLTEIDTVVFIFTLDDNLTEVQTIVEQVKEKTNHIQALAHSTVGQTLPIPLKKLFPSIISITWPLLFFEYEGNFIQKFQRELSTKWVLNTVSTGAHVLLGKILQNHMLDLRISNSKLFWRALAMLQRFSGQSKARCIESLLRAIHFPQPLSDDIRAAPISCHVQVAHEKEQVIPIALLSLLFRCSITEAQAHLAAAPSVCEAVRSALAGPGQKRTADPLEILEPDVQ
How it was run: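 Compounds pre-incubated 20 min with substrate, then 10 nM GST-GCK with 10 nM FLAG-GKRP added. GCK activity coupled via G6PDH and diaphorase to resorufin (5 mM glucose, 0.4 mM ATP, 0.15 mM NADP+, pH 7.6), read kinetically over 30 minutes at Ex 525/Em 590 nm.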

[2] = target: T1, Hexokinase-4 (Homo sapiens) + Glucokinase regulatory protein (Homo sapiens); assay: qHTS assay for inhibitors of recombinant human GCK-GKRP interaction: ADP-Glo assay (AID 743206)
How it was run: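 GST-GCK and FLAG-GKRP (15 nM each in the dispensed mix, with 2 uM S6P) react with 0.4 mM ATP and 5 mM glucose (final) in Hepes pH 7.6 for 60 min at room temperature. ADP is measured by ADP-Glo luminescence.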

[3] = target: T1, Hexokinase-4 (Homo sapiens) + Glucokinase regulatory protein (Homo sapiens); assay: qHTS assay for inhibitors of recombinant human GCK-GKRP interaction: HTRF assay (AID 743207)
How it was run: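 HTRF binding of 5 nM GST-GCK and 5 nM FLAG-GKRP with 2 uM S6P in pH 7.1 Hepes buffer (MgCl2, KCl, DTT, Tween 20, BSA). Anti-FLAG XL665 and anti-GST donor added, 60 min at room temperature; 665/615 nm read, normalized to with- and without-GCK controls.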

[4] = qHTS Assay for Identifying Gametocytocidal Compounds (AID 743244); also: potency is read from the fitted curve at half-maximal effect;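 as to max response: actives lower the fluorescent signal which means gametocytes are killed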; details: P. falciparum 3D7 stage III-V gametocytes, alamarBlue, 72 h; max response: stronger effect = lower value
How it was run: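 Late gametocytes (III–V), P. falciparum 3D7; 72 h drug, then 24 h alamarBlue; resazurin reduction read by fluorescence.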

[5] = qHTS assay for small molecule agonists of the antioxidant response element (ARE) signaling pathway measured by Nrf2-dependant transcriptional activity - cell viability counter screen (AID 720653; active = well fitted curve in the direction sought with a large enough effect in the repeat runs; an effect the other way counts as inactive or inconclusive); details: ARE-bla HepG2 viability, CellTiter-Glo ATP luminescence, 16 h; max response: stronger effect = lower value
How it was run: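 ARE-bla HepG2 cells (2,000/well) rested 5 hrs at 37C/5% CO2, then exposed to compounds in DMSO for 16 hrs. Viability was read in the same wells as intracellular ATP by luminescence, 30 min at room temperature after reagent addition.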

[6] = qHTS assay for cell viability of HEK293 cells (AID 743288); details: ATP luminescence (CellTiter-Glo), 18 h; max response: stronger effect = lower value; also: nearly all actives have a fitted effect of over 50% in size; also: potency is read from the fitted curve at half-maximal effect
How it was run: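 Parental HEK293 cells, 2,000 per well, preincubated at least 5 h at 37 C, then exposed to compounds in DMSO for 18 h at 37 C. Viability by CellTiter-Glo ATP luminescence after 30 min at room temperature.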

[7] = qHTS assay for cell viability of the p53RE-bla HCT-116 cell line (AID 743292); also: nearly all actives have a fitted effect of over 55% in size
How it was run: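 Viability of compound-treated p53RE-bla HCT-116 cells is taken from ATP-dependent luciferase luminescence. Treatment lasts 16 h at 37 C after a 5 h settling period; detection follows 30 min at room temperature.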

[8] = qHTS profiling for inhibitors of Plasmodium falciparum (3D7) proliferation (AID 743322; call rule not given here;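 also: infected erythrocytes exposed to compound for 72 h before lysis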); details: P. falciparum 3D7 proliferation; at 28.7 µM (top of the series)
How it was run: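 Erythrocytes infected with P. falciparum (0.3% parasitemia, 2.5% hematocrit) incubated with compounds 72 h at 37 C, 5% CO2. Lysis with saponin/Triton buffer containing SYBR Green I, overnight at room temperature in the dark; DNA fluorescence (485/535 nm) normalised to 0.29 uM artemisinin and DMSO.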

[9] = qHTS profiling for inhibitors of Plasmodium falciparum (DD2) proliferation (AID 743323; call rule not given here); details: lower = more inhibition; at 28.7 µM (top of the series)
How it was run: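 SYBR Green fluorescence (ex 485, em 535 nm) of lysed cultures gives parasite DNA content; wells normalized to artemisinin (0.29 uM) and DMSO controls. Infected red cells: 0.3% parasitemia, 2.5% hematocrit, 72 h, 37 C.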

In the case of `CC(N)Cc1c[nH]c2ccc(OCc3cccs3)cc12` (configuration not stated), the Potency [1] is reported as “inactive”, the outcome [2] is reported as “inactive” and the outcome [3] is reported as “inactive”.

In the case of `O=c1c2ccccc2[se]n1-c1ccccc1`, the Potency [1] is reported as 14.1 µM (active), the outcome [2] is reported as “inactive” and the outcome [3] is reported as “inactive”.

With `Nc1ccc(CCN2CCN(c3cccc(C(F)(F)F)c3)CC2)cc1` the Potency [1] was “inactive”, the outcome [2] was “inactive” and the outcome [3] was “inactive”. For the same compound, the max response [4] was 14.5% (inactive).

In the case of `Cc1cc([C@@H]2CCCN2C)on1`, the Potency [1] is reported as “inactive”, the outcome [2] is reported as “inactive” and the outcome [3] is reported as “inactive”.

With `O=[N+]([O-])C(Br)(CO)CO` the max response [5] was -12.6% (inactive), the Potency [6] was 50.1 µM (active) and the Potency [7] was “inactive”.

For `O=S1(=O)N(CCN2CC=C(c3c[nH]c4cc(F)ccc34)CC2)c2cccc3c2N1CCC3`, the Potency [1] was “inactive”, the outcome [2] was “inactive” and the outcome [3] was “inactive”.

With `C[C@]12Cc3cn4c(nc3C=C1CCC1C2CC[C@@]2(C)[C@H]1CC[C@@]2(O)C#N)nc1ccccc14` (some centres not stated) the Potency [1] was “inactive”, the outcome [2] was “inactive” and the outcome [3] was “inactive”.

For `COc1ccc2c(c1)[C@@]13CCCC[C@H]1[C@@H](C2)NCC3`, the Potency [1] was “inactive”, the outcome [2] was “inactive” and the outcome [3] was “inactive”.

In the case of `CN1CCC(c2c[nH]c3ccc(O)cc23)CC1`, the Potency [1] is reported as “inactive”, the outcome [2] is reported as “inactive” and the outcome [3] is reported as “inactive”. For the same compound, the max response [4] was 11.9% (inactive).

For `CC12NC(Cc3ccccc31)c1ccccc12` (configuration not stated), the Potency [1] was “inactive”, the outcome [2] was “inactive” and the outcome [3] was “inactive”. For the same compound, the max response [4] was 3.88% (inactive).

For `O=c1[nH]c(=O)n(Cl)c(=O)n1Cl`, the max response [5] was -11% (inactive), the max response [4] was 6.71% (inactive) and the max response [6] was -3.48% (inactive). The Potency [7] was “inactive”.

With `CCCCCCC(C)(C)c1ccc([C@@H]2C[C@H](O)CC[C@H]2CCCO)c(O)c1` the Potency [1] was “inactive”, the outcome [2] was “inactive” and the outcome [3] was “inactive”.

For `CC(N)c1cccc(Cl)c1Cl` (configuration not stated), the Potency [1] was “inactive”, the outcome [2] was “inactive” and the outcome [3] was “inactive”.

In the case of `CCCN(CCC)[C@H]1CCc2c(F)ccc(O)c2C1`, the Potency [1] is reported as “inactive”, the outcome [2] is reported as “inactive” and the outcome [3] is reported as “inactive”.

For `C[C@@H]1O[C@H](C[N+](C)(C)C)CS1`, the Potency [1] was “inactive”, the outcome [2] was “inactive” and the outcome [3] was “inactive”.

With `NC(N)=Nc1ccc2[nH]c3c(c2c1)C[C@@]1(O)[C@H]2Cc4ccc(O)c5c4[C@@]1(CCN2CC1CC1)[C@H]3O5` the Potency [1] was “inactive”, the outcome [2] was “inactive” and the outcome [3] was “inactive”.

In the case of `COc1ccc(CNC(=O)/C=C/c2ccc3[nH]cc(CCN(C)C)c3c2)cc1`, the Potency [1] is reported as “inactive”, the outcome [2] is reported as “inactive” and the outcome [3] is reported as “inactive”. The max response [4] was -2.88% (inactive).

With `CN(N=O)c1cc(O)ccc1O` the Potency [1] was “inactive”, the outcome [2] was “inactive” and the outcome [3] was “inactive”.

In the case of `CC(C)(O)[C@@H]1C2OC(=O)[C@@H]1[C@]1(O)C[C@H]3O[C@]34C(=O)O[C@H]2[C@]14C` (tested in a mixture with another compound), the Potency [1] is reported as “inactive”, the outcome [2] is reported as “inactive” and the outcome [3] is reported as “inactive”. For the same compound, the max response [4] was 18.2% (inactive).

For `NCC(CP(=O)(O)O)c1ccc(Cl)cc1` (configuration not stated), the Potency [1] was “inactive”, the outcome [2] was “inactive” and the outcome [3] was “inactive”.

With `CCn1cnc2c(Nc3cccc(Cl)c3)nc(N[C@@H]3CCCC[C@@H]3N)nc21` the Potency [1] was “inactive”, the outcome [2] was “inactive” and the outcome [3] was “inactive”.

In the case of `CCOC(=O)c1ncn2c1[C@@H]1CCCN1C(=O)c1cc(OC)ccc1-2`, the Potency [1] is reported as “inactive”, the outcome [2] is reported as “inactive” and the outcome [3] is reported as “inactive”.

With `CCS(=O)(=O)Nc1cccc(C(=C2CCCCC2)c2cnc[nH]2)c1` the Potency [1] was “inactive”, the outcome [2] was “inactive” and the outcome [3] was “inactive”.

For `N#CN`, the max response [5] was -18.5% (inactive), the max response [6] was -11.1% (inactive) and the Potency [7] was “inactive”.

In the case of `Clc1ccc(N2CC3CCC(C2)N3)nn1`, the Potency [1] is reported as “inactive”, the outcome [2] is reported as “inactive” and the outcome [3] is reported as “inactive”. For the same compound, the max response [4] was 23.5% (inactive).

In the case of `CCN1C[C@@]2(COC)C3[C@@H](OC)C4[C@@H]1C3([C@@H]1C[C@]3(O)[C@H](OC(=O)c5ccccc5)[C@@H]1[C@]4(OC(C)=O)[C@@H](O)[C@@H]3OC)[C@H](OC)C[C@H]2O`, the Potency [1] is reported as “inactive”, the outcome [2] is reported as “inactive” and the outcome [3] is reported as “inactive”.

In the case of `CC(=O)c1c(O)c(C)c(O)c(Cc2c(O)c3c(c(C(=O)/C=C/c4ccccc4)c2O)OC(C)(C)C=C3)c1O`, the Potency [1] is reported as “inactive”, the outcome [2] is reported as “inactive” and the outcome [3] is reported as “inactive”. The max response [4] was 17.7% (inactive), the remaining parasite growth % (stronger effect = lower value) [8] was -0.946% and the activity, percent of control [9] was -0.827%.

In the case of `C[N+](C)(C)CC#CCOC(=O)Nc1cccc(Cl)c1`, the Potency [1] is reported as “inactive” and the outcome [3] is reported as “inactive”.

In the case of `C[N+]1(C)CCOC(O)(c2ccc(-c3ccc(C4(O)C[N+](C)(C)CCO4)cc3)cc2)C1` (configuration not stated), the Potency [1] is reported as “inactive”, the outcome [2] is reported as “inactive” and the outcome [3] is reported as “inactive”. The max response [4] was 5.92% (inactive).

With `CC(Cc1ccc(OCC(=O)O)cc1)NCC(O)c1cccc(Cl)c1` (configuration not stated) the Potency [1] was “inactive”, the outcome [3] was “inactive” and the max response [4] was 16.8% (inactive).

With `C[Se]C[C@H](N)C(=O)O` the Potency [1] was “inactive”, the outcome [3] was “inactive” and the max response [4] was -6.02% (inactive).

For `CO[C@H]1CC=C2CCN3CCC4=C(CC(=O)OC4)[C@]23C1`, the Potency [1] was “inactive”, the outcome [3] was “inactive” and the max response [4] was -3.4% (inactive).

In the case of `NCCc1ccc(S(=O)(=O)F)cc1`, the Potency [1] is reported as “inactive”, the outcome [3] is reported as “inactive” and the max response [4] is reported as 22.8% (inactive).

In the case of `Oc1ccc2c3c1O[C@H]1c4[nH]c5ccccc5c4C[C@@]4(O)C(C2)N(CC2CC2)CCC314` (some centres not stated), the Potency [1] is reported as “inactive” and the outcome [3] is reported as “inactive”.

In the case of `CC1(C(=O)O)C2CCC(O2)C1(C)C(=O)O` (configuration not stated), the Potency [1] is reported as “inactive” and the outcome [3] is reported as “inactive”.

With `C[C@H](N)CN1CCc2ccc(Br)cc21` the Potency [1] was “inactive”, the outcome [2] was “inactive” and the outcome [3] was “inactive”. The Potency [4] was 7.43 µM (active), the remaining parasite growth % (stronger effect = lower value) [8] was 99.2% and the activity, percent of control [9] was 24.2%.

For `C[N+](C)(C)CCOC(=O)CBr`, the Potency [1] was “inactive”, the outcome [3] was “inactive” and the max response [4] was 20.4% (inactive).

With `CCCN1CCc2cccc3c2[C@H]1Cc1ccc(O)c(O)c1-3` the Potency [1] was “inactive” and the outcome [3] was “inactive”.

With `CNc1ccc2oc(C[C@H]3O[C@@]4(CC[C@H]3C)O[C@H]([C@H](C)C(=O)c3ccc[nH]3)[C@H](C)C[C@H]4C)nc2c1C(=O)O` the Potency [1] was “inactive”, the outcome [3] was “inactive” and the Potency [4] was 2.35 µM (active).
